# sEH inhibitor = blocks human soluble epoxide hydrolase activity; P34913; recombinant human sEH enzymatic activity assay; inhibition, % at 2 µM; actives 0.34% (n = 91,000); AID 707; in the data active = inhibition above about 80%
# CYP2C19 act = cytochrome P450 2C19 (human) activation; activation factor at 5 µM; AID 1025; P33261; 96,000 tested, under 10 active; recombinant CYP2C19, luciferin-H EGE luminescence; hits give high values; 0 = fully inhibited enzyme, 1 = untreated enzyme;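 active = activation factor of at least 2 at 5 µM in the primary screen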
# CYP2C9 inhib = inhibitors of human CYP2C9; CYP2C9 Supersomes, luciferin-H conversion, luminescence; AID 777; actives 20% (n = 96,000); inhibition, % at 5 µM; P11712;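 active = blocking of liver enzyme CYP2C9 beyond about 50% at 5 µM, limit read from the data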
# Target sequence (P11712 whole entry, looked up): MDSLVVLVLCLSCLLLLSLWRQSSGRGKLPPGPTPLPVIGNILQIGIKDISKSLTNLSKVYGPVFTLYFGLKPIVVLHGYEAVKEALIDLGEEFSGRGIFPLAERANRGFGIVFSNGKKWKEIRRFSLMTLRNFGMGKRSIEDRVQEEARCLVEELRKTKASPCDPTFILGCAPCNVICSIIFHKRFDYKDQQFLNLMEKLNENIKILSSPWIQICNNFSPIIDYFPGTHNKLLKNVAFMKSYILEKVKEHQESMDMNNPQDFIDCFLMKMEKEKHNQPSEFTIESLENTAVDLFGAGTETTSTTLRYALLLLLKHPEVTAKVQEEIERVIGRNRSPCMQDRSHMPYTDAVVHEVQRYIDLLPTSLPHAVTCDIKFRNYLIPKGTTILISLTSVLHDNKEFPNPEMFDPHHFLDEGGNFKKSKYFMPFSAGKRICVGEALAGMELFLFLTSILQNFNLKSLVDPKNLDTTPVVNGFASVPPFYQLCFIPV
# CYP2C19 inh = blocks human cytochrome P450 2C19; AID 778; CYP2C19 Supersomes, luciferin-H EGE luminescence, 30 min; actives 21% (n = 96,000); inhibition, % at 5 µM; P33261;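 active = CYP2C19 inhibition above a set limit at 5 µM in the primary screen, cut at about 50% in these data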
# CYP2C9 activ = CYP2C9 (human) activation; AID 1024; actives 1.4% (n = 96,000); activation factor at 5 µM; P11712; recombinant CYP2C9, luciferin-H conversion, luminescence; hits give high values; factor 1 = untreated enzyme, 0 = blocked;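 active = activation factor of 2 or more for CYP2C9 at a 5 µM dose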
# sEH act = soluble epoxide hydrolase (human) activation. P34913. AID 717. activation, % at 2 µM. actives 0.04% (n = 91,000). purified human sEH enzymatic activity, activator screen; in the data active = activation above about 37%
# Hits are given with their value; – = inactive; · = no result shown. This is a sample that favours compounds with a hit; in the whole collection about 27% have one here.
SMILES,sEH inhibitor,CYP2C19 act,CYP2C9 inhib,CYP2C19 inh,CYP2C9 activ,sEH act
COCCNC(=O)c1cn(C)c2ccc(S(=O)(=O)N(C)C3CCCCC3)cc2c1=O,·,–,–,–,–,·
CC(=O)N1CCc2cc(C(=O)CN3CCN(C(=O)c4ccco4)CC3)ccc21,·,–,–,–,–,·
CCN(CC)c1nc2ccccc2c(N)c1-c1ccccc1,–,–,–,–,–,–
CCOC(=O)/C=C1\SCC(=O)N1CC(=O)Nc1ccccc1OC(F)F,–,–,–,96,–,–
O=S(=O)(NC1CCCc2ccccc21)c1cnc[nH]1 (stereo unspecified),·,–,52,68,–,·
CC(C)(C)C(=O)NC1CCN(S(=O)(=O)c2ccc(C(F)(F)F)cc2)CC1,–,–,–,76.0,–,–
COc1ccc(OC)c(NC(=O)CSc2ncnc3c2cnn3-c2ccccc2Cl)c1,–,·,·,·,·,–
Cc1cccc(-n2c(N)cc(=O)nc2SCC(=O)Nc2ccccc2)c1,–,–,–,–,–,–
CC(=O)N1CSCC1C(=O)N1CCN(c2ccc(N3CCOCC3)nn2)CC1 (stereo unspecified),–,–,–,–,–,–
COc1ccc(C2C3=C(CC(C)(C)CC3=O)Oc3ncn(Cc4ccccc4)c(=N)c32)cc1 (stereo unspecified),–,–,–,–,–,–
Cc1ccc(Cl)cc1N(CC(=O)N1CCCCCC1)S(C)(=O)=O,·,–,–,–,–,·
S=C(NCCSCc1ccc(Cl)cc1Cl)Nc1ccccc1,–,–,–,52.4,2.3,–
Cc1nn(Cc2n[nH]c(=S)n2Cc2ccccc2)c(C)c1Cl,–,–,–,53.2,–,–
Cn1c(=O)c2c(nc(CN3CCC(C(N)=O)CC3)n2Cc2ccccc2Cl)n(C)c1=O,·,–,–,–,–,·
Cc1ccccc1NC(=O)COC(=O)CN1C(=O)NC(C)(C)C1=O,–,–,–,–,–,–
CN(C(=O)CSc1ccccc1C(=O)O)C1CCCCC1,–,–,–,–,–,–
N#CC(C(=O)NC1CC1)c1nc2ccccc2nc1N1CCN(C/C=C/c2ccccc2)CC1 (stereo unspecified),–,–,–,–,–,–
CCOC(=O)c1ccccc1NC(=O)COC(=O)C1=COCCO1,–,–,68,–,–,–
CCNC(=O)COc1cccc2ccccc12,–,–,–,53.9,–,–
CC(=O)Nc1ccccc1-c1nn[nH]n1,–,–,–,–,–,–
Cc1oc(-c2ccccc2F)nc1CS(=O)(=O)CC(=O)NC1CCCC1,·,–,52,–,–,·
COc1cccc(OCCSc2nnc3sc4ccccc4n23)c1,–,–,–,50,–,–
Oc1ccccc1C1=Nc2ncnn2C(c2ccccc2)C1 (stereo unspecified),·,–,–,54,–,·
COC(=O)c1ccc(C)c(NC(=O)C2COc3ccccc3O2)c1 (stereo unspecified),–,–,79,78,–,–
CCOC(=O)CCCc1sc(N)nc1-c1[nH]c(=O)[nH]c1C,–,–,–,–,–,–
SMILES,sEH inhibitor,CYP2C19 act,CYP2C9 inhib,CYP2C19 inh,CYP2C9 activ,sEH act
O=C(CSc1nc(-c2ccco2)cc(C(F)(F)F)n1)N1CCN(Cc2ccccc2)CC1,–,–,68,83,–,–
CC(C)Sc1nc(N2CCOCC2)c2c3c(sc2n1)COC(C)(C)C3,–,–,58,–,–,–
N#CC1(P(=O)(c2ccccc2)c2ccccc2)CC1,·,–,–,–,–,·
CC(OC(=O)c1cc2sccc2n1C)C(=O)NCC1CCCO1 (stereo unspecified),–,–,–,–,–,–
CCOC(=O)CNC(=O)c1cc(C)oc1C,–,–,–,–,–,–
CCCCc1ccc(NC(=O)CC(C)=O)cc1,–,–,–,–,–,–
COc1ccccc1C(=O)C1Nc2ccccc2-c2nnc(SC)nc2O1 (stereo unspecified),–,·,·,·,·,–
Cn1c(CNC2CCCCC2)c(C#N)c2ccccc21,–,–,–,55,–,–
CCN(CC)S(=O)(=O)c1ccc(C2CNC(=O)C2)cc1 (stereo unspecified),–,–,–,–,–,–
O=C(Nc1ccccc1)c1nnsc1S(=O)c1ccc(Cl)cc1 (stereo unspecified),–,–,64,–,–,–
COc1ccc(OC)c(S(=O)(=O)Nc2ccc(C)c(C)c2)c1,–,–,84,99,–,–
Cc1cc(NC(=O)CSc2ccc3nnc(-c4ccc(F)cc4)n3n2)no1,–,–,–,–,–,–
CCN(CC)C(=O)CSc1nnc2sc3ccccc3n12,·,–,–,77,–,·
CCOC(=O)c1c(C2COc3ccccc3O2)csc1NC(=O)c1ccccc1 (stereo unspecified),–,–,70.8,–,–,–
O=C(NC1CCCC1)C(c1ccccc1)N(Cc1ccc2c(c1)OCO2)C(=O)Cc1cccs1 (stereo unspecified),–,·,·,·,·,–
Cc1c(C(=O)N(C)Cc2ccccc2)oc2ccc(S(=O)(=O)N3CCCC3)cc12,–,–,95,–,–,–
Cc1ccc(C(=O)C(NC(=O)c2ccco2)Nc2sc3c(c2C(N)=O)CCCC3)cc1 (stereo unspecified),–,·,·,·,·,–
Cc1ccc2c(c1)NC(=O)CC(c1ccccc1)=N2,–,·,·,·,·,–
CC1(C)C(c2cccs2)=NC(c2ccccc2)N1O (stereo unspecified),–,–,–,–,–,–
Cc1cc(C)n(-c2nc3ccccc3nc2N2CCN(S(=O)(=O)c3ccc(F)c(C)c3)CC2)n1,·,–,50.2,–,–,·
CCC(=O)N1CCc2cc(S(=O)(=O)CCC(=O)NCCC3=CCCCC3)ccc21,86,–,53,–,–,–
CSc1cccc(NC(=O)CN(C)S(=O)(=O)c2ccc(C)cc2)c1,–,–,–,52.1,–,–
CC(=O)c1cccc(NC(=O)C2CCN(S(=O)(=O)c3ccc(C)cc3)CC2)c1,–,·,·,·,·,–
O=C1C2C3C=CC(C3)C2C(=O)N1/N=C/c1cc(Br)cc([N+](=O)[O-])c1O (stereo unspecified),–,–,–,–,–,–
CCn1c(SCCC(=O)Nc2ccccc2)nnc1-c1ccc(OC)cc1,–,–,62,93,–,–
SMILES,sEH inhibitor,CYP2C19 act,CYP2C9 inhib,CYP2C19 inh,CYP2C9 activ,sEH act
CCN(CC)C(=O)CC(c1ccccc1)c1ccco1 (stereo unspecified),–,–,–,–,–,–
COc1cc(C)nc(N2CCCC(C(=O)Nc3cccc(Cl)c3Cl)C2)n1 (stereo unspecified),–,–,–,–,–,–
CCN1c2ccccc2-c2nc3ccccc3n2C1c1ccco1 (stereo unspecified),–,–,59,–,–,–
COc1ccccc1NC(=S)NCCc1c[nH]c2ccccc12,–,–,–,85.7,2.4,–
N#Cc1ccc(CN2CCN(C(=O)c3ccccc3)CC2)c(Cl)c1,·,–,–,74.2,–,·
CCC(c1nc2ccccc2c(=O)n1CCCn1ccnc1)N1C(=O)c2ccccc2C1=O (stereo unspecified),–,–,85.2,93.1,–,–
COc1ccc(OC)c(NC(=O)CS(=O)(=O)c2ccccc2)c1,–,–,–,69,4.3,–
[2H]c1c([2H])c([2H])c(-c2nc(N3CCCCCC3)sc2C(=O)c2ccccc2)c([2H])c1[2H],–,–,–,–,–,–
Cc1cc2c(C)c(C)c(=O)[nH]c2cc1N,–,–,–,–,–,–
O=C1NC(NS(=O)(=O)c2ccccc2)(C(F)(F)F)C(=O)N1Cc1cccnc1 (stereo unspecified),–,–,66.9,–,–,–

# Assay outcomes deposited in PubChem BioAssay by several laboratories.
